# Screens as filed in PubChem.
# Hits are enriched below; roughly 5.6% of the tested compounds scored in any of these assays.
# PHOSPHO1 inh = PubChem AID 1565; Phosphoethanolamine/phosphocholine phosphatase (Homo sapiens), Q8TCT1; recombinant PHOSPHO1, absorbance phosphatase assay; inhibition, % at 13.3 µM; hit rate 1.1% among 290,000; in the data active = inhibition above about 60%
# Target sequence (Q8TCT1 whole entry, looked up): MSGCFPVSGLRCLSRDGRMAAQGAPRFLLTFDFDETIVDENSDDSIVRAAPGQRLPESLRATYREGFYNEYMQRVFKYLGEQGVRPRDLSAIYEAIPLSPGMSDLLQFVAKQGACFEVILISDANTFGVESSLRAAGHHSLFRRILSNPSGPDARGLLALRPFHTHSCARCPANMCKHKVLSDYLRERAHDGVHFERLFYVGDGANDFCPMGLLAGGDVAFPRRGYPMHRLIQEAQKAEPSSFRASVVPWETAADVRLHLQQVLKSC
# M18AAP inhibitor = PfM18AAP inhibitors, malaria aminopeptidase, primary screen, biochemical, QFRET, recombinant enzyme | M18 aspartyl aminopeptidase (Plasmodium falciparum 3D7) | H-Glu-NHMec fluorogenic cleavage | inhibition, % at 7.35 µM | hit rate 1.2% among 290,000 | AID 1822, 2009;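 active = inhibition above the campaign mean inhibition over all tested compounds plus 3 SD, cut at about 28% in these data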
# PfG6PD inh = PfG6PD enzyme inhibitors, primary screen, biochemical, fluorescence intensity, uHTS | PfGluPho enzyme, NADPH resazurin-diaphorase fluorescence | hit rate 0.78% among 350,000 | AID 504690, 2011 | inhibition, % at 20 µM;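 active = inhibition reaching at least a set limit at 20 µM in the primary screen, cut at about 59% in these data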
# Cardio protect = cardioprotection against H2O2-induced cell death, primary screen, uHTS, H9c2 cells, ATPLite luminescence; H9c2 cardiomyocytes, H2O2 injury protection, 2 h; protection from H2O2 cell death, % at 20 µM; hit rate 0.63% among 360,000; AID 588492, 2011;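 active = compounds giving at least 50% protection of heart cells from peroxide-induced death in the single-dose screen, raw or plate-pattern-corrected value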
# ALR inh = inhibitors of human ALR sulfhydryl oxidase, primary screen, biochemical, H2O2 detection, HRP-luminol luminescence, single point; inhibition, % (concentration not given with the values); hit rate 3.8% among 290,000; AID 485317, 2010; FAD-linked sulfhydryl oxidase ALR (Homo sapiens), P55789; purified ALR, DTT oxidation;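 active = mean replicate inhibition above about 79%, with every replicate also reaching it, limit read from the data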
# Target sequence (P55789 whole entry, looked up): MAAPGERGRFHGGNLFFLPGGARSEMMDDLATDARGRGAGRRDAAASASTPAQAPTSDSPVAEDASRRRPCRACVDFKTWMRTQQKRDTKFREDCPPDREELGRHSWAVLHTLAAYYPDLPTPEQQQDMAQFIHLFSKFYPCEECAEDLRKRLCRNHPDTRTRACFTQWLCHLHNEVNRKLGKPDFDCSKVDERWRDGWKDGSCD
# PfG6PD confirm = PfG6PD inhibitors, hit retest, confirmation, biochemical, fluorescence intensity, single concentration; shares compounds with PfG6PD inh; recombinant PfGluPho, NADPH-diaphorase-resazurin fluorescence; inhibition, % at 20 µM; hit rate 34% among 2,400; AID 504753, 2011;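 active = inhibition of at least 50% at 20 µM in any single replicate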
# Diaphorase 10uM = diaphorase inhibitors and chemical oxidizers, confirmation, counter-screen for P. falciparum G6PD inhibitor project, biochemical, fluorescence intensity, 10 µM NADPH; shares compounds with PfG6PD inh; diaphorase-coupled resazurin reduction, NADPH 10 uM; inhibition, % at 20 µM; hit rate 39% among 820;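 active = average inhibition reaching 50% or more with the compound at 20 µM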;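 note: resorufin red fluorescence formed as diaphorase reduces resazurin using NADPH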
# Diaphorase 30uM = diaphorase inhibitors and chemical oxidizers, confirmation, counter-screen for P. falciparum G6PD inhibitor project, biochemical, fluorescence intensity, 30 µM NADPH; AID 504863, 2011; inhibition, % at 20 µM; Diaphorase/resazurin coupled assay, resorufin fluorescence; shares compounds with PfG6PD inh; hit rate 29% among 820;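 active = inhibition averaging 50% or more, tested at 20 µM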
# Hits are given with their value; - = inactive; ? = inconclusive; . = not tested or not shown.
SMILES,PHOSPHO1 inh,M18AAP inhibitor,PfG6PD inh,Cardio protect,ALR inh,PfG6PD confirm,others
Cc1c(C(=O)Nc2ccncc2)sc2nc(-c3ccccc3)cn12,-,-,78,-,-,-,
COc1ccc(NS(=O)(=O)c2ccc(N3CCCC3)c(NC(=S)Nc3ccc(SC(F)F)cc3)c2)cc1,-,-,69,-,-,-,
Cc1ccc(-c2nc(N)s[n+]2-c2ccccc2)cc1,-,-,110,-,-,56,Diaphorase 10uM=-;Diaphorase 30uM=-
NC(=S)NN=Cc1cc(-c2cccc(N)c2)ccn1,.,.,69,-,.,-,
OCc1ccnc2oc3ccccc3c12,.,.,-,-,-,.,
C[n+]1cccc2c(Br)ccc([O-])c21,-,-,114,-,-,-,
O=C(Nc1nc(=S)ss1)c1c(F)cccc1F,-,-,61.5,-,-,-,
CCCN1CCN(C(=O)Cn2nc(CC)n3c(cc4sccc43)c2=O)CC1,-,-,-,-,-,.,
COc1cccc2nc3cc(C)c(C)cc3nc12,-,-,96,-,-,57,Diaphorase 10uM=-;Diaphorase 30uM=-
Nc1[nH]n(-c2ccccc2)c(=O)c1N=Nc1ccc2ncsc2c1,-,-,67.4,-,-,-,
COc1ccc(OC(F)(F)F)cc1CC1(C)C(=O)Nc2c(Cl)ccc(Cl)c21 (stereo not given),.,.,.,-,.,.,
O=C1c2ccccc2C(=O)c2c1oc(C(F)(F)F)c2C(=O)c1ccccc1,106,-,74,-,-,-,
CCOC(=O)c1c(NC(=O)c2ccccc2Br)sc2c1CCc1ccccc1-2,71,-,64,-,-,-,
CCOc1ccccc1N1CSC2=C(C#N)C(c3c(OC)ccc4ccccc34)CC(=O)N2C1 (stereo not given),92,37,74,-,-,-,
Cc1ccc(N2CCN(c3ccc(C)cc3)C2c2ccncc2)cc1,-,-,-,-,-,.,
Cc1cc(C)nc(SCc2ccc(C(=O)N/N=C/c3cccc(O)c3O)cc2)n1,-,-,-,-,.,.,
N#CC1=C2SCN(Cc3ccco3)CN2C(=O)CC1c1cccc2ccccc12 (stereo not given),-,30,63,-,-,-,
COc1ccc(NC(=S)N(CCC(C)C)C2CCN(C(C)C)CC2)cc1Cl,-,-,69,-,-,83,Diaphorase 10uM=-;Diaphorase 30uM=-
O=C(COC(=O)COc1ccccc1[N+](=O)[O-])NC1CCCCC1,.,.,-,-,-,.,
Cn1c(Cc2cccs2)nnc1SCC(=O)Nc1ccc(F)cc1F,.,.,-,-,-,.,
COCCNc1c(-c2ccc(OC)cc2)nc2ccc(Cl)cn12,-,-,65,-,99,-,
Cc1cc(C)nc(SCC(=O)N/N=C/c2cccnc2)n1,-,-,-,-,-,.,
CCCCn1c(CCC(=O)O)nc2cc(S(=O)(=O)N(C)C)ccc21,-,-,-,-,-,.,
Cn1ncc(Cl)c1C(=O)N/N=C/c1cccc(OC2CSC2)c1,-,-,109,-,-,85,Diaphorase 10uM=76;Diaphorase 30uM=64
O=c1[nH]c(/C=C/c2ccccc2Cl)c([N+](=O)[O-])c(=O)[nH]1,-,-,-,-,-,.,
SMILES,PHOSPHO1 inh,M18AAP inhibitor,PfG6PD inh,Cardio protect,ALR inh,PfG6PD confirm,others
Cc1cc(-n2c(C)cc(C(=O)COc3ccc4ccc(=O)oc4c3)c2C)no1,-,-,89,70,-,-,
Cn1c2ccccc2c(=O)c2ccc(C#Cc3ccc(N)cc3)cc21,-,-,-,-,-,.,
CC(C)CSc1nc2c(c(=O)[nH]c(=O)n2C)n1CC(O)COc1cccc2ccccc12 (stereo not given),88,-,64,-,.,-,
CCOc1ccc(C(=O)CCC(=O)N2CCN(c3ccc(O)cc3)CC2)cc1,.,.,67,-,?,-,
Oc1ccc(-c2ccccc2)cc1CN1CCCCCC1,-,-,-,-,-,.,
COc1cc(C2C(C#N)=C(N)OC3=C2C(=O)CC(C)(C)C3)c([N+](=O)[O-])cc1OC (stereo not given),-,-,-,-,-,.,
COC(=O)CCC(=O)OC1(C)C(=O)C=C2C=C(C3CC3)N(c3ccccc3)C=C2C1=O (stereo not given),-,.,66.5,-,-,-,
COc1ccccc1N(CC(=O)NCc1ccco1)C(=O)CCC(=O)Nc1ccccn1,-,-,-,-,.,.,
CCOC(=O)N1CCN(C(=O)CN(C)S(=O)(=O)c2ccc(Cl)cc2)CC1,-,-,-,-,-,.,
CC(Oc1ccccc1F)C(=O)NNC(=O)c1cccc(S(=O)(=O)N2CCN(C)CC2)c1 (stereo not given),.,.,-,-,-,.,
CCOC(=O)c1ccc(N2C(=O)CC(Sc3nc(C)cc(C)n3)C2=O)cc1 (stereo not given),-,-,-,-,-,.,
O=C(NCC1CCCO1)c1ccc2c(c1)C(=O)N(c1cccc([N+](=O)[O-])c1)C2=O (stereo not given),-,-,-,-,.,.,
COc1ccc(-c2csc(NC(C)=O)n2)cc1OC,-,-,-,-,-,.,
CCOC(=O)c1sc(=S)n(-c2cc(OC)ccc2OC)c1N,-,-,78.1,-,-,-,
COC(=O)CCC(=O)OC1(C)C(=O)C=C2C=C(C3CC3)N(CCCOC(C)C)C=C2C1=O (stereo not given),-,.,68.2,-,-,-,
COc1ccc(N2CSC3=C(C#N)C(c4ccc(OC)c(OC)c4)CC(=O)N3C2)c(OC)c1 (stereo not given),-,-,80,-,-,65,Diaphorase 10uM=-;Diaphorase 30uM=-
CCOC(=O)c1ccc(S(=O)(=O)Nc2cc(S(=O)(=O)N3CCOCC3)ccc2O)cc1,.,.,60,-,-,-,
COc1cc(CN2CCN(CCCc3ccccc3)C(CCO)C2)cc(OC)c1O (stereo not given),.,-,61,-,-,57,Diaphorase 10uM=-;Diaphorase 30uM=-
C/C(=N\Nc1nc2ccccc2[nH]1)c1ccc(Cl)s1,-,-,76.6,-,99.2,-,
O=C(c1ccc(S(=O)(=O)N2CCCCC2)cc1)N1CCN=C1SCc1cccnc1,-,-,-,-,.,.,
Cc1cc(Cl)ccc1OCCCC(=O)N/N=C/c1cccc([N+](=O)[O-])c1,-,-,112.0,-,-,93.7,Diaphorase 10uM=81.3;Diaphorase 30uM=57.5
COc1cccc2c(=O)n(CC(=O)N3CCCc4ccccc43)ccc12,-,-,-,-,.,.,
CCOc1ccc([C@@H]2CC=C(C(=O)O)CN2S(=O)(=O)c2ccc(C)cc2)cc1,.,.,-,-,-,.,
O=C(Nc1nc2ccccc2[nH]1)c1cc2ccccc2o1,-,-,-,-,-,.,
